For 17 molecules, growth results are on record in PubChem BioAssay (NCI).

Each structure is given as a SMILES string. Compounds without any hit were thinned out: in the full panel of roughly 83,000, 20% have a hit.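 How to read the values: 0–100, growth inhibition (40 = 60% inhibited); 0, no net growth; -100 to 0, cell death (-40 = 40% of starting cells died; -100 = all dead).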 Calls of active or inactive are those of the source. How the source made its calls: active means growth percent below 10; inactive means the rest.

In this experiment the test system is HCT-116 colon. The experiment is described as follows: NCI-60 one-dose screen, 48 h (100 = growth as untreated, 0 = no growth, -100 = all killed). To be noted: 10 µM unless noted.
As to `COc1ccc2c(c1)C(=O)/C(=C/c1cccc(OCC(=O)c3ccccc3)c1)CC2`, the growth is 72.1% (inactive).
As to `NC(=Nc1ccccc1)SCCCCSC(N)=Nc1ccccc1`, the growth is 88% (inactive).
Regarding `CC/C(=C\c1ccc(N(C)C)cc1)c1ccncc1`, the growth was 22.2% (inactive).
Regarding `CCOC(=O)c1cc(-c2cccnc2)nc2c(Cl)cc(Cl)cc12`, the growth was 56.4% (inactive).
In the case of `Clc1ccc(-n2cnc3c(Cl)ncnc32)cc1Cl`, the growth was 61.1% (inactive).
Take `O=C(CSCC(=O)N/N=C/c1ccccc1O)N/N=C\c1ccccc1O`: the growth was 16.6% (inactive).
For `COc1ccc(C(=O)COc2cccc(/C=C3\Oc4ccc5ccccc5c4C3=O)c2)cc1` the value was 29% (inactive).
Take `CC(=O)NC1(C(=O)O)CCCC1`: the growth is 112% (inactive).
For `CCOC(=O)C1=NN(c2ccc(Cl)cc2)C2C3N(c4ccc(Cl)cc4)N=C(C(=O)OCC)N3c3ccccc3N12` (configuration not stated) the value was 87.9% (inactive).
Regarding `CC(=O)Oc1ccc(C23c4ccccc4C2(OC(C)=O)c2cc(OC(C)=O)ccc23)cc1` (configuration not stated), the growth was 61.6% (inactive).
`COc1ccc(/C=C2\NC(=S)NC2=O)cc1`: the growth is 99.4% (inactive).
Turning to `O=C(/C=C/c1ccccc1)CC(c1ccccc1)N1CCOCC1` (configuration not stated), the growth is -97% (active).
For `CCn1c2ccccc2c2ccc(C(C)=O)cc21` the value was 105% (inactive); for `Cc1ccc(C=C2C(Cl)=C(Cl)C(Cl)=C2Cl)cc1`, -100% (active); for `Cc1ccccc1NC(=O)c1cc2ccccc2cc1O`, 30.3% (inactive).
Regarding `c1ccc(-n2nnnc2-c2cccc3ccccc23)cc1`, the growth is 14.9% (inactive).
Regarding `Nc1ccccc1-c1ccc([N+](=O)[O-])cc1`, the growth was 60.1% (inactive).
